# Data taken from ChEMBL document CHEMBL3988442, “University of Dundee, Small-Polar-MMV Screening Library” (2021).
# In all, about 69,000 compounds went through this assay and about 1,000 (1.4%) showed an effect of 50% or more. Only a selection was taken, and strong results are over-represented in it overall.
# System: Leishmania donovani
# Experiment: Leishmania intramacrophage assay
# Type: functional, organism-based
# Parameters: scale not given: in the data most compounds retested in dose-response had high values
compound,measurement,setting,value
Cl.Cl.O=C([C@H]1CCCN1)N1CC2(CCNCC2)c2cc(Cl)ccc21,Percent Effect,"30.3 µM, […]",35.2%
Cl.Cl.O=C([C@@H]1CSCN1)N1CC2(CCNCC2)c2cc(Cl)ccc21,Percent Effect,"30.3 µM, […]",30.82%
Cl.O=C(c1ccccc1F)N1CC2(CCNCC2)c2cc(Cl)ccc21,Percent Effect,"30.3 µM, […]",46.46%
CC(C)C[C@H](N)C(=O)N1CC2(CCNCC2)c2cc(Cl)ccc21.Cl.Cl,Percent Effect,"30.3 µM, […]",94.41%
C[C@@H](N)C(=O)N1CC2(CCNCC2)c2cc(Cl)ccc21.Cl.Cl,Percent Effect,"30.3 µM, […]",18.29%
CN(C)C(=O)N1CC2(CCNCC2)c2cc(Cl)ccc21.Cl,Percent Effect,"30.3 µM, […]",-49.76%
CCc1noc(C)c1C(=O)N(C)Cc1ncc(C)c(OC)c1C,Percent Effect,"30 µM, 30.03 µM",17.33%
CN(CCCC#N)C1CCCN(Cc2noc(C3CC3)n2)C1 (stereo unspecified),Percent Effect,"30 µM, 30.03 µM",35.66%
Cc1cccnc1CC(C)N(C)C(=O)c1cccs1 (stereo unspecified),Percent Effect,"30.3 µM, […]",22.03%
CNC(=O)c1cnc(/C=C/c2cc(OC)c(O)c(OC)c2)s1,Percent Effect,"30.3 µM, […]",3.705%
CCn1cc(NC(=O)C(C)n2ncc(Cl)c2C)c(C(=O)NCC(C)C)n1 (stereo unspecified),Percent Effect,"30.3 µM, […]",23.51%
CC(Oc1ccc2c(c1)OCO2)C(=O)N1CCC(N2CCCC2)CC1 (stereo unspecified),Percent Effect,"30.3 µM, […]",30.73%
CCN(Cc1nonc1C)C(=O)c1ccc(Br)o1,Percent Effect,"30.3 µM, […]",25.68%
O=C(O)C(F)(F)F.O=C1[C@H]2CN(CC3CCOCC3)C[C@H]2CN1Cc1cccc(F)c1,Percent Effect,"30.3 µM, […]",2.876%
CN1CCC2(CCCN(c3nccc(C(F)(F)F)n3)C2)CC1.O=C(O)C(F)(F)F,Percent Effect,"30.3 µM, […]",21.14%
CC(C)N1CCC2(CCCN(c3nccc(C(F)(F)F)n3)C2)CC1.O=C(O)C(F)(F)F,Percent Effect,"30.3 µM, […]",54.65%
O=C(O)C(F)(F)F.O=C(O)C(F)(F)F.c1cnc(N2CCCC3(CCN(c4ncccn4)C3)C2)nc1 (stereo unspecified),Percent Effect,"30.3 µM, […]",12.64%
O=C(c1ccccc1OCC1CC1)N1CCCC(n2ccnc2)C1 (stereo unspecified),Percent Effect,"30 µM, 30.03 µM",5.028%
Cc1cc(C)n(-c2nc(NCCCO)c3c4c(sc3n2)CCCC4)n1,Percent Effect,"30.3 µM, […]",97.76%
Cc1cc(C)n(C2=NC(NCCC(C)C)c3c(sc4c3CCCC4)N2)n1 (stereo unspecified),Percent Effect,"30.3 µM, […]",29.71%
Cc1nc(CN2CCCC2C(=O)OCc2ccccc2)oc1C (stereo unspecified),Percent Effect,"30.3 µM, […]",0.6047%
O=C1NCCN1C1CCN(Cc2nc(-c3ccc(F)cc3)no2)CC1,Percent Effect,30 µM,36.95%
CC1COCCN1Cc1nc(-c2ccc(F)cc2)no1 (stereo unspecified),Percent Effect,30 µM,12.83%
Fc1ccc(-c2noc(CN3CCC(c4cc[nH]n4)CC3)n2)cc1,Percent Effect,"30.3 µM, […]",54.52%
c1ccc(-c2cc(CN3CCC(c4ccn[nH]4)CC3)on2)cc1,Percent Effect,"30 µM, 30.03 µM",56.61%
Cc1ccccc1-c1noc(CN2CCC(c3ccn[nH]3)CC2)n1,Percent Effect,"30.3 µM, […]",-17.93%
Cc1ccc(-c2noc(CN3CCC(c4ccn[nH]4)CC3)n2)cc1,Percent Effect,"30.3 µM, […]",12.54%
c1cc(C2CCN(Cc3nc(C4CC4)no3)CC2)[nH]n1,Percent Effect,"30.3 µM, […]",12.31%
c1ccc(-c2noc(CN3CCC(c4ccn[nH]4)CC3)n2)cc1,Percent Effect,"30 µM, 30.03 µM",52.27%
Cc1cccc(-c2noc(CN3CCC(c4ccn[nH]4)CC3)n2)c1,Percent Effect,"30.3 µM, […]",43.8%
CC(C)c1cc(C(=O)NCCc2nc(-c3ccncc3)n[nH]2)[nH]n1,Percent Effect,"30.3 µM, […]",-0.4105%
Cc1cc(SC(C)(C)C)ccc1NC(C)C(=O)NC(N)=O (stereo unspecified),Percent Effect,"30.3 µM, […]",-16.97%
Cc1nc(C2CCCC2)sc1C(N)=O,Percent Effect,"30.3 µM, […]",-15.57%
Cc1cnn(CC2CCCN2c2ncnc3ccsc23)c1 (stereo unspecified),Percent Effect,30 µM,46.26%
CCCNC(=O)COc1cccc(-c2nc(C(C)C)no2)c1,Percent Effect,"30.3 µM, […]",13.17%
CCC(Nc1nc(CCN)nc2ccccc12)c1cccs1 (stereo unspecified),Percent Effect,"30.3 µM, […]",67.47%
CCC(Nc1nc(CCN)nc2ccccc12)c1cc(C)ccn1 (stereo unspecified),Percent Effect,"30.3 µM, […]",19.32%
NCCc1nc(N[C@@H](CO)c2ccccc2)c2ccccc2n1,Percent Effect,"30.3 µM, […]",7.922%
CC1c2ncc(Cn3cccn3)n2CCN1S(=O)(=O)C1CC1 (stereo unspecified),Percent Effect,"30.3 µM, […]",4.524%
Cc1ccc2oc(CN3CCC(C(=O)O)(n4ccnc4)CC3)c(C)c2c1,Percent Effect,"30.3 µM, […]",21.21%
CN(C)C[C@@H]1C[C@@H]2CN(Cc3nccn3C)CC[C@@H]2N1CC1CC1,Percent Effect,"30.3 µM, […]",27%
CC(C)C(=O)N1CCN(c2ncnc3cc4c(cc23)OCCO4)CC1,Percent Effect,"30.3 µM, […]",56.87%
CCC(=O)N1CCN(c2ncnc3cc4c(cc23)OCCO4)CC1,Percent Effect,"30.3 µM, […]",-95.64%
CC(=O)N1CCN(c2ncnc3cc4c(cc23)OCCO4)CC1,Percent Effect,"30.3 µM, […]",39.4%
COc1cc2cc(C(=O)N[C@@H](C)C(=O)O)n(C)c2c(OC)c1OC,Percent Effect,"30 µM, 30.03 µM",2.156%
O=C(c1cccnc1)N1CCc2onc(CN3CCCC3)c2C1,Percent Effect,"30.3 µM, […]",14.82%
Cc1nnc2n1CCN(CC(O)CN1CCC(C)CC1)C2 (stereo unspecified),Percent Effect,"30.3 µM, […]",33.92%
CCC(CN1CCCC1)n1cncc1-c1cnn(-c2ccc(F)cc2)c1.Cl (stereo unspecified),Percent Effect,"30.3 µM, […]",14.1%
COc1c(C)cnc(CN(C)C2CCCCC2)c1C,Percent Effect,"30.3 µM, […]",77.94%
COc1c(C)cnc(CN(C)C2CCOC3(CCOCC3)C2)c1C (stereo unspecified),Percent Effect,"30.3 µM, […]",5.753%
COc1c(C)cnc(CN(C)C2CCN(C3CCOCC3)CC2)c1C,Percent Effect,"30.3 µM, […]",38.73%
